Compound activity as filed in PubChem BioAssay.
HIV TAR-Tat = HIV-1 TAR-Tat binding disruption; HIV-1 TAR RNA, Tat peptide displacement FRET; active compounds read high; z-score (concentration not given with the values); 100,000 tested, 0.6% active; active = z-score of 3 or more in at least 2 runs
CDC25B CDK2 inh = human CDC25B-CDK2/CyclinA binding inhibition; P30305+P24941; HTRF CDC25B-CDK2/CyclinA binding, anti-His/anti-Flag; active compounds read high; z-score (concentration not given with the values); 94,000 tested, 0.72% active; in the data active = z-score above about 3.2
* = called active by the depositor. A selection: hits, their analogues and other compounds. The true share with any hit is near 0.9%.

O=[N+]([O-])c1ccc2c3c(ccc(Br)c13)CC2 was read as CDC25B CDK2 inh -2.5.
Screening Oc1c(Cl)cc(Cl)cc1C=Nc1cccnc1 returned CDC25B CDK2 inh -0.54.
COc1ccc(OC)c(C2CC(=O)N3CN(c4ccc(Br)cc4)CSC3=C2C#N)c1 (stereo not given) was read as HIV TAR-Tat -0.7 and CDC25B CDK2 inh 4.5*.
For NC(=O)CSc1nc2ccccc2c(=O)[nH]1 the results were HIV TAR-Tat 2 and CDC25B CDK2 inh -0.94.
O=C(C1CC1)n1nc(-c2ccco2)nc1NCc1ccc(F)cc1 was read as HIV TAR-Tat 0.12 and CDC25B CDK2 inh -1.5.
Screening CN1C(=O)c2cc(C(=O)NCCCN3CCCC3)nn2CC1(C)C(=O)NC1CCCCC1 (stereo not given) returned HIV TAR-Tat 0.98.
`Cc1nn(-c2ccccc2)c2c1C(c1ccccc1Cl)C1=C(CC(C)(C)CC1=O)N2` (stereo not given) gave CDC25B CDK2 inh -2.
`Cc1ccc2[nH]c3c(=O)n(CCN4CCCCC4C)cnc3c2c1` (stereo not given) gave HIV TAR-Tat 1 and CDC25B CDK2 inh -1.3.
For COc1ccc(-n2c(Cc3cccn3C)nnc2SCC(=O)N2CCCC2)cc1 the results were HIV TAR-Tat -0.67 and CDC25B CDK2 inh -0.81.
CC(C)(C)N[C@H]1CS(=O)(=O)C[C@@H]1S(=O)(=O)c1ccccc1 was read as HIV TAR-Tat 19* and CDC25B CDK2 inh -0.12.
Screening COc1ccc(C2CC(=O)N3CN(c4ccccc4OC)CSC3=C2C#N)cc1 (stereo not given) returned HIV TAR-Tat -2.1 and CDC25B CDK2 inh 4.3*.
`COc1ccc(Br)cc1C1CC(=O)N2CN(c3ccccc3OC)CSC2=C1C#N` (stereo not given) gave HIV TAR-Tat 0.32 and CDC25B CDK2 inh 6.2*.
Screening CCOC(=O)C(CC)Sc1ccc2nnc(-c3ccccc3)n2n1 (stereo not given) returned CDC25B CDK2 inh -0.8.
`CCN1CCN(c2cc(NCCO)c3c4c(onc24)-c2ccccc2C3=O)CC1` gave HIV TAR-Tat 15* and CDC25B CDK2 inh 1.1.
`CSc1ncc(C(=O)N2CCN(c3ccccn3)CC2)c(-c2ccccc2)n1` gave HIV TAR-Tat 1.
`Cc1ccc(C(=O)N2CCN(C(=O)CSc3nnc(N)s3)C2)cc1` gave HIV TAR-Tat 0.95 and CDC25B CDK2 inh 1.2.
For CNc1nc2cccnc2s1 the results were CDC25B CDK2 inh 8.2*.
For CC1=C(c2ccccc2)S(=O)(=O)NC1=NCCCN1CCN(C2CCCCC2)CC1 the results were HIV TAR-Tat 0.05 and CDC25B CDK2 inh -1.5.
`COc1ccc(Nc2nc(N)c3ccccc3n2)cc1` gave HIV TAR-Tat 0.37 and CDC25B CDK2 inh -1.9.
For CSc1nc(Nc2cccc([N+](=O)[O-])c2)cc(C(F)(F)F)c1C#N the results were CDC25B CDK2 inh 1.2.
Cc1[nH]c(C)c(S(=O)(=O)N(Cc2ccco2)C2CCCCC2)c1C(=O)N1CCCC1 was read as HIV TAR-Tat 0.17.
Cc1cccn2c(=O)c(C(=O)NCCC(C)C)c(O)nc12 was read as HIV TAR-Tat -1.3 and CDC25B CDK2 inh -0.95.
`COc1ccc(S(=O)(=O)c2c(C(=O)c3ccc(C)cc3)cnc3cc4c(cc23)OCO4)cc1` gave HIV TAR-Tat -0.24 and CDC25B CDK2 inh 0.07.
Screening Cc1ccc(-c2csc(-c3cc4c([nH]c3=O)CC(c3ccccc3)CC4=O)n2)cc1 (stereo not given) returned HIV TAR-Tat -6.3 and CDC25B CDK2 inh -0.21.
O=c1c(NCCc2ccc(Cl)cc2)c(-c2ccccc2)c1=O was read as HIV TAR-Tat 6*.
CCOC(=O)C(=CNc1cc(C(F)(F)F)ccc1NCCc1ccccn1)C(=O)OCC was read as CDC25B CDK2 inh -0.8.
Screening Cc1cccc(OCc2cc(=O)n3nc(-c4ccco4)sc3n2)c1C returned HIV TAR-Tat 35* and CDC25B CDK2 inh -0.31.
`C=CCOc1c(Cl)cc(CNc2ccc3[nH]c(=O)[nH]c3c2)cc1OC` gave HIV TAR-Tat 1.6 and CDC25B CDK2 inh -0.61.
For O=C(CN1C(=O)c2cccnc2Sc2ccccc21)Nc1ccc2c(c1)OCCO2 the results were HIV TAR-Tat 0.53.
`O=C(O)CCCC(=O)Nc1cccc2cccnc12` gave HIV TAR-Tat 1.4 and CDC25B CDK2 inh -0.19.
Screening CCOc1ccc(-c2nnc3ccc(SC(C)C(=O)OC)nn23)cc1 (stereo not given) returned CDC25B CDK2 inh -1.4.
Screening O=C1c2ccccc2-c2onc3c(N4CCCCC4)cc(NCCO)c1c23 returned HIV TAR-Tat 23* and CDC25B CDK2 inh 12.
NNc1nc2ccccc2[nH]c1=S was read as CDC25B CDK2 inh 5.5*.
`CCc1nn2c(=O)cc(COC(=O)CSc3ccc(C)cc3)nc2s1` gave HIV TAR-Tat -0.79.
`CC(=O)NCCNC(=O)c1ccc(NC2=NC3CS(=O)(=O)CC3S2)cc1` (stereo not given) gave HIV TAR-Tat 11*.
For O=C1C[C@@H](c2ccc(O)c(O)c2)Oc2c1ccc(O[C@@H]1O[C@H](CO)[C@@H](O)[C@H](O)[C@H]1O)c2O the results were HIV TAR-Tat 17*.
Screening Cc1nn(CCCC(=O)N2CCOCC2)c(=O)c2noc(C)c12 returned HIV TAR-Tat 1.5.
`C=CC(=C)CC(NC)c1ccccc1` (stereo not given) gave HIV TAR-Tat 0.37 and CDC25B CDK2 inh 16*.
`O=c1cc(COc2ccc(Cl)cc2)nc2sc(-c3ccco3)nn12` gave HIV TAR-Tat 36* and CDC25B CDK2 inh -0.91.
For CCOc1cc(C2CC(=O)N3CN(c4ccc(Br)cc4)CSC3=C2C#N)ccc1O (stereo not given) the results were HIV TAR-Tat 27* and CDC25B CDK2 inh 3.
`CC(=O)N1c2ccc(S(=O)(=O)N3CCCC3C(=O)Nc3nc4ccc(C)cc4s3)cc2CC1C` (stereo not given) gave HIV TAR-Tat 0.33.
`Cc1ccc(-c2noc3ncnc(Nc4ccc(F)cc4)c23)cc1` gave HIV TAR-Tat 1.
O=C(CSc1nc2ccccc2c(=O)[nH]1)N1CCc2ccccc21 was read as HIV TAR-Tat 14*.
Screening O=S(=O)(Nc1ccc(Oc2ccc(F)cc2)cc1)c1ccc(Cl)cc1 returned CDC25B CDK2 inh 12*.
For c1ccc(CCN2CCn3c(nc4ccccc43)C2)cc1 the results were HIV TAR-Tat -0.28 and CDC25B CDK2 inh -2.5.
Screening COc1ccc(-c2nc(-c3cccs3)c(-c3cccs3)[nH]2)cc1O returned HIV TAR-Tat 1.2 and CDC25B CDK2 inh 18*.
`CCOCCCNc1cc(N2CCN(C3CCCCC3)CC2)c2noc3c2c1C(=O)c1ccccc1-3` gave HIV TAR-Tat 1.5 and CDC25B CDK2 inh -1.8.
`Cc1ccc(-c2ccccc2)n1-c1cccc2cccnc12` gave HIV TAR-Tat -1.6 and CDC25B CDK2 inh -2.5.
CCc1cc2c3c([nH]c2cc1S(=O)(=O)Nc1ccc(F)cc1F)CCCC3=O was read as HIV TAR-Tat 0.42.
For Cc1occc1-c1nnc2sc(-c3ccc(-c4cccc(Cl)c4)o3)nn12 the results were HIV TAR-Tat 1.7 and CDC25B CDK2 inh -0.12.
`COC(=O)c1ccc2c(c1)C1C=CCC1C(c1cccc3ccccc13)N2` (stereo not given) gave HIV TAR-Tat -14 and CDC25B CDK2 inh -0.77.
For COc1ccc(N2CSC3=C(C#N)C(c4cccc(OC)c4OC)CC(=O)N3C2)cc1 (stereo not given) the results were HIV TAR-Tat -5.7 and CDC25B CDK2 inh 4*.
`Cn1c(CSC2CN(C(c3ccccc3)c3ccccc3)C2)n[nH]c1=S` gave CDC25B CDK2 inh 13*.
`O=c1[nH]c2ccc(NCc3ccc(-c4ccc(F)cc4)o3)cc2[nH]1` gave HIV TAR-Tat -1.9 and CDC25B CDK2 inh 5.3*.
For O=C(O)c1c[nH]c2ccc(S(=O)(=O)N3CCCC3c3ccco3)cc2c1=O (stereo not given) the results were HIV TAR-Tat 5.5* and CDC25B CDK2 inh -1.1.
